What was measured:
Experiment in all cases: DAPPL (digital affinity profiling via proximity ligation, sequencing); 10 mM Tris-HCl pH 7.5, 50 mM NaCl, 1 mM DTT, 4% glycerol, room temperature, 30 min; GST-TFs on glutathione beads, 16-mer random dsDNA library, 0.1% formaldehyde crosslink after washing; high values mean tight binding
FLI1 = target: T1, FLI1 (Homo sapiens, UniProt Q01543 1-452); settings: protein: recombinant; tags: N-terminal GST; dsDNA, one strand shown
T1 sequence: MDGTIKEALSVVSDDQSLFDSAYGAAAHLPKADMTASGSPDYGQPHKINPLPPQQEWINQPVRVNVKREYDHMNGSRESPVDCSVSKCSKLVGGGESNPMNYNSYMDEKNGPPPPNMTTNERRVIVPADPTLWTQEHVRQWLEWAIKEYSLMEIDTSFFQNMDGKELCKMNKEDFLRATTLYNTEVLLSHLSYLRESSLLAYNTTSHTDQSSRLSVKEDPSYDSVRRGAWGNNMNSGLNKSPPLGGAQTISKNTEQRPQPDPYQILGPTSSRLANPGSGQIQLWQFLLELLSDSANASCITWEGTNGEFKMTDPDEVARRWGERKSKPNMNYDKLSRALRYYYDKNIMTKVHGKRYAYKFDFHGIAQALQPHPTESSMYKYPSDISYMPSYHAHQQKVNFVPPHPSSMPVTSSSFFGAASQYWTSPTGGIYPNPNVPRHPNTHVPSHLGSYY
Outline: (§1)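 Yeast served to express human transcription factors as GST fusions, which were then captured on glutathione beads and labelled with DNA barcodes. Pooled with a tag-only sample, they were incubated with 200 nmole of a 16-mer random double-stranded DNA library for 30 min at room temperature in Tris/NaCl/DTT/glycerol buffer, washed, crosslinked with 0.1% formaldehyde, ligated by proximity, amplified by PCR and sequenced. Dividing each hexamer's read frequency for a factor by its frequency for the tag-only sample gives the binding signal.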

ELK1 = target: T2, ELK1 (Homo sapiens, UniProt P19419 1-428); settings: protein: recombinant; tags: N-terminal GST; dsDNA, one strand shown
T2 sequence: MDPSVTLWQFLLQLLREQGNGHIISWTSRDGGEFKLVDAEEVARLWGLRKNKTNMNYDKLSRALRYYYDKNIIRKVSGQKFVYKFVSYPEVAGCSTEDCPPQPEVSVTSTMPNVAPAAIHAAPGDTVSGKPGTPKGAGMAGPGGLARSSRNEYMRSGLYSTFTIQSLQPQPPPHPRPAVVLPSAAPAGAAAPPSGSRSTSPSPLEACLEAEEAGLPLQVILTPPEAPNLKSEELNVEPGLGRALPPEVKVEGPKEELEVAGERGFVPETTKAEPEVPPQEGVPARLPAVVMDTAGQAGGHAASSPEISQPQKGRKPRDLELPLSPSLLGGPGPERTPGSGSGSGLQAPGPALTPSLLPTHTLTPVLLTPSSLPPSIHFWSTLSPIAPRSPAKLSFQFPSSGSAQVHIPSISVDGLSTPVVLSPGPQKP
Outline: as §1

GABPA = target: T3, GABPA (Homo sapiens, UniProt Q06546 1-454); settings: protein: recombinant; tags: N-terminal GST; dsDNA, one strand shown
T3 sequence: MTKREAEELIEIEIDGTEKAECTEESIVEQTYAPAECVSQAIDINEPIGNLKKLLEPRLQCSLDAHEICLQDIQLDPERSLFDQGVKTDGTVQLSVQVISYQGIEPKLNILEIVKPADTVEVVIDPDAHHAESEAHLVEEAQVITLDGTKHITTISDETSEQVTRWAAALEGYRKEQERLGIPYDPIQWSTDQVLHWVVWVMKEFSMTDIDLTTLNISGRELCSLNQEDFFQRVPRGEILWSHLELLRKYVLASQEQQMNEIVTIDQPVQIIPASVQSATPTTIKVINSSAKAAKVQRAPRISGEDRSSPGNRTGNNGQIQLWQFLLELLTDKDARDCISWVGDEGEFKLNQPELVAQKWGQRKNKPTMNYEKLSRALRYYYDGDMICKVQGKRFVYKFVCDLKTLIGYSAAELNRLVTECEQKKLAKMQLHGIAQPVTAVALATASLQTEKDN
Outline: as §1

ERG = target: T4, ERG (Homo sapiens, UniProt P11308 1-479); settings: protein: recombinant; tags: N-terminal GST; dsDNA, one strand shown
T4 sequence: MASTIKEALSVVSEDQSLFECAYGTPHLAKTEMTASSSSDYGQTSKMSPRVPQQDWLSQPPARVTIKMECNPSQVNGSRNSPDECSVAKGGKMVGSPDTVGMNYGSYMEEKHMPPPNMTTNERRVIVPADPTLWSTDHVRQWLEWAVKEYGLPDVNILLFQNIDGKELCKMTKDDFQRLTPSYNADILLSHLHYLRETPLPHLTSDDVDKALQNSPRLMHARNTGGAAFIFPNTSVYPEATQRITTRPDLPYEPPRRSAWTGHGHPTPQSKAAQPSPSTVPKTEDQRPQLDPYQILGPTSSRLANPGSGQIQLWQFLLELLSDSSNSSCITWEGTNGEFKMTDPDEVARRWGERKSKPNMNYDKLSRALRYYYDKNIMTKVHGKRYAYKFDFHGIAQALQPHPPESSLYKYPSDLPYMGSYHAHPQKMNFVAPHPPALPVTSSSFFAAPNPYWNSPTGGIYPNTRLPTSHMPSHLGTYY
Outline: as §1

ELF1 = ELF1 (Homo sapiens, UniProt P32519 1-619); settings: protein: recombinant; tags: N-terminal GST; dsDNA, one strand shown
Chain of ELF1 (P32519 whole entry): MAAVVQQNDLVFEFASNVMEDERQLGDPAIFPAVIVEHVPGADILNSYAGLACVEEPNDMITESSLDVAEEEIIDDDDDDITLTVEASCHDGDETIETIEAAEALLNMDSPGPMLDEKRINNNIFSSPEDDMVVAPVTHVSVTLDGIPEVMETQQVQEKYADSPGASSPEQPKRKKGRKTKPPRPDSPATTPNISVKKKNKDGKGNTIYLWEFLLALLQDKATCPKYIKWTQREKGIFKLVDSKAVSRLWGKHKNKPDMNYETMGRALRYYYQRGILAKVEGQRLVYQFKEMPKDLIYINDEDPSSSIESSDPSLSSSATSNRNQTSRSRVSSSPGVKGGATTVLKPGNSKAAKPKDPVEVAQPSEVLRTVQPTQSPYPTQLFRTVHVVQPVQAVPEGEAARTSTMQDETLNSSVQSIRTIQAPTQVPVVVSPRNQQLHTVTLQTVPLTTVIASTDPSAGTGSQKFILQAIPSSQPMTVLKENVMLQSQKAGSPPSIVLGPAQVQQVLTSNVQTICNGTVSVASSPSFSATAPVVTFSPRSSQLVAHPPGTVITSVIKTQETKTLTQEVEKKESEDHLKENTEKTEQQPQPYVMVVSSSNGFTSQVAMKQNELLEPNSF
Outline: as §1

EHF = target: T5, EHF (Homo sapiens, UniProt Q9NZC4 1-300); settings: protein: recombinant; tags: N-terminal GST; dsDNA, one strand shown
T5 sequence: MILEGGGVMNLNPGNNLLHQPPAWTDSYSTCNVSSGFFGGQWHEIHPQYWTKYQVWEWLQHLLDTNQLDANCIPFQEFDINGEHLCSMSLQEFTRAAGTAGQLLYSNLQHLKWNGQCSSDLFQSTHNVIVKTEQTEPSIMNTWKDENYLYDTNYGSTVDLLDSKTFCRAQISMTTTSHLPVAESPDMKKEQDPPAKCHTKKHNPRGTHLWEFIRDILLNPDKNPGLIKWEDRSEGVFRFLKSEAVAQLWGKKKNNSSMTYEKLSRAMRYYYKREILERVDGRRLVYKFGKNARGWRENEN
Outline: as §1

SPI1 = SPI1 (Homo sapiens, UniProt P17947 1-270); settings: protein: recombinant; tags: N-terminal GST; dsDNA, one strand shown
Outline: as §1

SPIB = SPIB (Homo sapiens, UniProt Q01892 1-262); settings: protein: recombinant; tags: N-terminal GST; dsDNA, one strand shown
Chain of SPIB (Q01892 whole entry): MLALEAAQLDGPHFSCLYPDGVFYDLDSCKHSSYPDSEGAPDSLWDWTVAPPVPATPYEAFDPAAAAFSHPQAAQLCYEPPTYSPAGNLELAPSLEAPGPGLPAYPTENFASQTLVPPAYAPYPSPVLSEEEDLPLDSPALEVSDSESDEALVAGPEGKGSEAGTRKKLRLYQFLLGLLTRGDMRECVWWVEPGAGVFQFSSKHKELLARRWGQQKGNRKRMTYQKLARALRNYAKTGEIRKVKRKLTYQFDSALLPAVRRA
Outline: as §1

ELK3 = target: T6, ELK3 (Homo sapiens, UniProt P41970 1-407); settings: protein: recombinant; tags: N-terminal GST; dsDNA, one strand shown
T6 sequence: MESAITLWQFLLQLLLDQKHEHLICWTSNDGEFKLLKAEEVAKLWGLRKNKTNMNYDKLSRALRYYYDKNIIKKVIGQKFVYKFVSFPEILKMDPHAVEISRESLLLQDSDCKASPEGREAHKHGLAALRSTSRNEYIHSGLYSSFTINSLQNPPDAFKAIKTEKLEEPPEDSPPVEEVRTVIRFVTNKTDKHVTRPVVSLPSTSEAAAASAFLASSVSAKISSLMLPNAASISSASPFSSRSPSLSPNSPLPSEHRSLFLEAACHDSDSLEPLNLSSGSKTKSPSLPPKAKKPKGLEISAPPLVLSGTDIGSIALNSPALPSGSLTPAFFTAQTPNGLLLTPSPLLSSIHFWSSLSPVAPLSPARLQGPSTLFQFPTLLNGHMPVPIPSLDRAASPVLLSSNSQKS
Outline: as §1

FEV = target: T7, FEV (Homo sapiens, UniProt Q99581 1-238); settings: protein: recombinant; tags: N-terminal GST; dsDNA, one strand shown
T7 sequence: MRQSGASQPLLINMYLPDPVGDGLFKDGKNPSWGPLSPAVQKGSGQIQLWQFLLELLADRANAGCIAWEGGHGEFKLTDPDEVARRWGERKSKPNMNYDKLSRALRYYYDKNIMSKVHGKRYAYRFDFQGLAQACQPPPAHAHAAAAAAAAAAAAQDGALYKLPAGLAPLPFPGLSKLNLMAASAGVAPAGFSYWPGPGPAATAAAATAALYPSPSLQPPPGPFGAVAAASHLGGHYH
Outline: as §1

ETV5 = ETV5 (Homo sapiens, UniProt P41161 1-510); settings: protein: recombinant; tags: N-terminal GST; dsDNA, one strand shown
Chain of ETV5 (P41161 whole entry): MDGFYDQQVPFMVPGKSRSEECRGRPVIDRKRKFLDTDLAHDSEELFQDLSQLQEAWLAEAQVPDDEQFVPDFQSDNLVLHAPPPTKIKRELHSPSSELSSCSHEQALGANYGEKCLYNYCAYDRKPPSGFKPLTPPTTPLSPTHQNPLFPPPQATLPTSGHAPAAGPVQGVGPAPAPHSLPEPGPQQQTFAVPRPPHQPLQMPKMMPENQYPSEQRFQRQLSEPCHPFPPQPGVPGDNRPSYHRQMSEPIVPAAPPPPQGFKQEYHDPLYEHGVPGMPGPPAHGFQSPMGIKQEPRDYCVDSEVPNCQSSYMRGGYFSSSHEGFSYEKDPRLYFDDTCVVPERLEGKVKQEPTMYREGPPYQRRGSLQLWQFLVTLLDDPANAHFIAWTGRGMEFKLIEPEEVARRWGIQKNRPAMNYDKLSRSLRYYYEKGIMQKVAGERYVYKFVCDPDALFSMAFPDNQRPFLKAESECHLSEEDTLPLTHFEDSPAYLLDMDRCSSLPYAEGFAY
Outline: as §1

HSF1 = HSF1 (Homo sapiens, UniProt Q00613 1-529); settings: protein: recombinant; tags: N-terminal GST; chain copies: 3; dsDNA, one strand shown
Chain of HSF1 (Q00613 whole entry): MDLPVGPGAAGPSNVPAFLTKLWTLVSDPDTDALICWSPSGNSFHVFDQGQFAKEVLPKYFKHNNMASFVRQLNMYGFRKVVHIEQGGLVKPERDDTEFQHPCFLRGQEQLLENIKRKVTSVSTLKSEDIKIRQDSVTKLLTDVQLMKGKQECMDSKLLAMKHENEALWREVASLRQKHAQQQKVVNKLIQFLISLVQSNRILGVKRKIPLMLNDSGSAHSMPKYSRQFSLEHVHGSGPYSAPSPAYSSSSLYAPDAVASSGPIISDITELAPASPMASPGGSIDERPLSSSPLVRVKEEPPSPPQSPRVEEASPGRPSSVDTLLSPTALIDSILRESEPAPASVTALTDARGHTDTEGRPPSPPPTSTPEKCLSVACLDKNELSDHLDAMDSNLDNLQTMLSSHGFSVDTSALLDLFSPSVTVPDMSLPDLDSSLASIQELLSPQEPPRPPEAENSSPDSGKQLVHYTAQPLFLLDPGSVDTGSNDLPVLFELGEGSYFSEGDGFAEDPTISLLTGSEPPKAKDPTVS
Outline: as §1

SPIC = target: T8, SPIC (Homo sapiens, UniProt Q8N5J4 1-248); settings: protein: recombinant; tags: N-terminal GST; dsDNA, one strand shown
T8 sequence: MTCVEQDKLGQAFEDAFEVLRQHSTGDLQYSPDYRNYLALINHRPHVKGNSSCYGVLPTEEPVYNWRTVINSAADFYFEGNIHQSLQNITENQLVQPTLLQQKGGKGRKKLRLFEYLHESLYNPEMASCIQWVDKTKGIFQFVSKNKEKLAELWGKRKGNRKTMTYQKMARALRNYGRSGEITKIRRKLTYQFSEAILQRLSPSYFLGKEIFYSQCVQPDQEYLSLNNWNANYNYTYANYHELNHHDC
Outline: as §1

ELF4 = ELF4 (Homo sapiens, UniProt Q99607 1-663); settings: protein: recombinant; tags: N-terminal GST; dsDNA, one strand shown
Chain of ELF4 (Q99607 whole entry): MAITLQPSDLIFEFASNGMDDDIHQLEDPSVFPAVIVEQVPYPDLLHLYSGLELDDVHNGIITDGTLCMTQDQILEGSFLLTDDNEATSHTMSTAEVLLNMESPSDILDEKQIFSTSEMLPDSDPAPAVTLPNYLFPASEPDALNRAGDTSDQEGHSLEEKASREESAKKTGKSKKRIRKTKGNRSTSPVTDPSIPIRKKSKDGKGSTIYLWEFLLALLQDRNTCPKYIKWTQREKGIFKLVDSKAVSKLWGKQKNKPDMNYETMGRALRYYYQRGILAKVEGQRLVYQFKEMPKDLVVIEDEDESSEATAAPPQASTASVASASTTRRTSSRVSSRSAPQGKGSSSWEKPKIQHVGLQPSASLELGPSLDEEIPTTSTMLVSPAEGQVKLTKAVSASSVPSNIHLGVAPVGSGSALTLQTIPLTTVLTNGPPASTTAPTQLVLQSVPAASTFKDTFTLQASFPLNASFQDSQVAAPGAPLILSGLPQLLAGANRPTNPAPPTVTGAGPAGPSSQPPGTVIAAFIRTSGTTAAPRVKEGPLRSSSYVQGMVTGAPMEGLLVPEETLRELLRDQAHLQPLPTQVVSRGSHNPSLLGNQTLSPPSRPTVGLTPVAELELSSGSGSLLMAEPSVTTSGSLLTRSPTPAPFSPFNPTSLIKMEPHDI
Outline: as §1

ELK4 = target: T9, ELK4 (Homo sapiens, UniProt P28324-2 1-405); settings: protein: recombinant; tags: N-terminal GST; dsDNA, one strand shown
T9 sequence: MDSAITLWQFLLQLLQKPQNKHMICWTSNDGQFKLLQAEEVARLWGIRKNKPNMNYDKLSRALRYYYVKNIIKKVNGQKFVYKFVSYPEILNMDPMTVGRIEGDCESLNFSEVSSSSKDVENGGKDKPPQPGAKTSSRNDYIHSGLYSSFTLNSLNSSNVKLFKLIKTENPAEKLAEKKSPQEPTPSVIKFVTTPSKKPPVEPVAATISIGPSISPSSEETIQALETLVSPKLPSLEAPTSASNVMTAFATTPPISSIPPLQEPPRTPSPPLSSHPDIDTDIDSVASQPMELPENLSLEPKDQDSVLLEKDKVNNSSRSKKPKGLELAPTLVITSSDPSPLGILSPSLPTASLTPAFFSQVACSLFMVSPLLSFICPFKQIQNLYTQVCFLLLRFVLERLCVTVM
Outline: as §1

ETV2 = target: T10, ETV2 (Homo sapiens, UniProt O00321 1-342); settings: protein: recombinant; tags: N-terminal GST; dsDNA, one strand shown
T10 sequence: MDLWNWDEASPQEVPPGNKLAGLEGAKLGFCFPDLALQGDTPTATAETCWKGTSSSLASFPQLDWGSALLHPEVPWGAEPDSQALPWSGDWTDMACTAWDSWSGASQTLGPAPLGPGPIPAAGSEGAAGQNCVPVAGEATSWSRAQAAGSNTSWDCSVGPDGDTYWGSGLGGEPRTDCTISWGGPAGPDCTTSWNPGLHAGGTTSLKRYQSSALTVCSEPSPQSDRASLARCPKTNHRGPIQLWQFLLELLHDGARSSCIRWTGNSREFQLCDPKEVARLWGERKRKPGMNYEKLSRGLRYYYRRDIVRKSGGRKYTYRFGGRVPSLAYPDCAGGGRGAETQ
Outline: as §1

ELF3 = target: T11, ELF3 (Homo sapiens, UniProt P78545 1-371); settings: protein: recombinant; tags: N-terminal GST; dsDNA, one strand shown
T11 sequence: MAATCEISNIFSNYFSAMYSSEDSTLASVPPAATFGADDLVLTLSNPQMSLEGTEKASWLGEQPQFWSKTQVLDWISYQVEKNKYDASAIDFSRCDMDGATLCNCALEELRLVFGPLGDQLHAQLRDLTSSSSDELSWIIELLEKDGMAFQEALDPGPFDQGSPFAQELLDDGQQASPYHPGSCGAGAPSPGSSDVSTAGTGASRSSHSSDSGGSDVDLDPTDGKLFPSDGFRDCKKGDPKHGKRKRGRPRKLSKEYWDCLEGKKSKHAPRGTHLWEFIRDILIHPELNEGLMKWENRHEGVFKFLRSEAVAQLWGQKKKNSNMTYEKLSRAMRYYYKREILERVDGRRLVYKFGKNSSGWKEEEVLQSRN
Outline: as §1

CRX = CRX (Homo sapiens, UniProt O43186 1-299); settings: protein: recombinant; tags: N-terminal GST; dsDNA, one strand shown
Chain of CRX (O43186 whole entry): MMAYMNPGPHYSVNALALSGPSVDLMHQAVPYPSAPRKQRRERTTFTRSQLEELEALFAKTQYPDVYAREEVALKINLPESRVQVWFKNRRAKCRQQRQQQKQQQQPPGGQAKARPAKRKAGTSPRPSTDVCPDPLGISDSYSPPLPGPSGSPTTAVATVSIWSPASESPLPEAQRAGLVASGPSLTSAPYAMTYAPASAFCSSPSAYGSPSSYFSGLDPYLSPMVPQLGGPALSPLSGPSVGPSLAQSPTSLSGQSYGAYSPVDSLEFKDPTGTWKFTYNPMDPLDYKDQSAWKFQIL
Outline: as §1

ETV1 = ETV1 (Homo sapiens, UniProt P50549 1-477); settings: protein: recombinant; tags: N-terminal GST; dsDNA, one strand shown
Chain of ETV1 (P50549 whole entry): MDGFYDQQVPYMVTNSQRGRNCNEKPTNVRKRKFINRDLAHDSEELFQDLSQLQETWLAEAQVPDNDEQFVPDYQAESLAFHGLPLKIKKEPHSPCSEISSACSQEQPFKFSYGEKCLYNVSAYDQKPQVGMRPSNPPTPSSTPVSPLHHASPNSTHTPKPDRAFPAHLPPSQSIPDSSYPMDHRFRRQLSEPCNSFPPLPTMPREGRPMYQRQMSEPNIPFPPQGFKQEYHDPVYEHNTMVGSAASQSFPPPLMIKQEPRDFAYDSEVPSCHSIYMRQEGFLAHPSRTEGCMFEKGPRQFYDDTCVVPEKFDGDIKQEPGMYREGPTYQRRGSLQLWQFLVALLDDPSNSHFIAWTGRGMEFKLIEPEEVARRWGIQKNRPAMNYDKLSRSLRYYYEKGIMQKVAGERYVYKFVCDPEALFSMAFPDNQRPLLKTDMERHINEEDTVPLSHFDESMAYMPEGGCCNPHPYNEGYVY
Outline: as §1

Sequence: TATTCA
- binding signal (FLI1): 1.31 fold enrichment (6-mer frequency, TF over GST control)
- binding signal (ELK1): 1.26 fold enrichment (6-mer frequency, TF over GST control)
- binding signal (GABPA): 1.23 fold enrichment (6-mer frequency, TF over GST control)
- binding signal (ERG): 1.29 fold enrichment (6-mer frequency, TF over GST control)
- binding signal (ELF1): 1.38 fold enrichment (6-mer frequency, TF over GST control)
- binding signal (EHF): 1.32 fold enrichment (6-mer frequency, TF over GST control)
- binding signal (SPI1): 1.29 fold enrichment (6-mer frequency, TF over GST control)
- binding signal (SPIB): 1.27 fold enrichment (6-mer frequency, TF over GST control)
- binding signal (ELK3): 1.35 fold enrichment (6-mer frequency, TF over GST control)
- binding signal (FEV): 1.28 fold enrichment (6-mer frequency, TF over GST control)
- binding signal (ETV5): 1.33 fold enrichment (6-mer frequency, TF over GST control)
- binding signal (HSF1): 1.32 fold enrichment (6-mer frequency, TF over GST control)
- binding signal (SPIC): 1.47 fold enrichment (6-mer frequency, TF over GST control)
- binding signal (ELF4): 1.29 fold enrichment (6-mer frequency, TF over GST control)
- binding signal (ELK4): 1.33 fold enrichment (6-mer frequency, TF over GST control)
- binding signal (ETV2): 1.35 fold enrichment (6-mer frequency, TF over GST control)
- binding signal (ELF3): 1.31 fold enrichment (6-mer frequency, TF over GST control)
- binding signal (CRX): 1.42 fold enrichment (6-mer frequency, TF over GST control)
- binding signal (ETV1): 1.28 fold enrichment (6-mer frequency, TF over GST control)
